Molecules are shown by their SMILES. Out of some 94,000 compounds screened, about 280 (0.3%) were called active. For the sample, actives were picked, then their nearest neighbours and some compounds at random. Values without a mark were called inactive.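 The calls were made as follows: active = activation above 40%, about the mean plus 3 SD, also judged a hit on visual image review; inconclusive = activation above 40% but not a hit on visual review; inactive = activation not above 40% and no visual hit.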

The assay in a line: enhancers of NFkB p65 translocation in HUVEC – imaging, IL-1B stimulus, high-content imaging, primary screen (AID 819).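 Also: percent activation is computed from the nuclear over cytoplasmic p65 intensity ratio.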 The following applies: HUVEC IL-1B NFkB p65 nuclear translocation imaging; at 2 µM; hits give high values.
Regarding `O=C1OC(c2ccc(Cl)cc2)=N/C1=C\c1cccnc1`, the activation was 34.5%.
To `O=C(/C=C/Nc1ccccc1OC(F)(F)F)C(F)(F)F` belongs 10.9%; to `CCN(CC)CCNc1ccc(Cl)cc1[N+](=O)[O-]`, 11.6%.
To `O=C(c1ccc(Cl)cc1)c1cnc(Nc2ccccc2)s1` belongs -1.4%.
The figure for `CC(C(=O)Nc1ccc(F)c(F)c1F)N1CCCCCC1` (centres undefined) is 24.8%; for `Nc1c(-c2ccc(F)cc2)cnn1C1CCS(=O)(=O)C1` (centres undefined) it is -1.34%.
Turning to `O=C(NC1CCCCC1)c1cc([N+](=O)[O-])ccc1N1CCOCC1`, the activation was -1.25%.
For `COc1ccc(CC(=O)c2ccc(O)cc2O)cc1OC`, the activation is 3.51%.
Regarding `Cc1ccc2[nH]c(=O)c(CN(CCCN(C)C)C(=O)Nc3cccc(Cl)c3)cc2c1`, the activation is 20.3%.
To `O=C(Cc1ncc(C(F)(F)F)cc1Cl)Nc1cccc(Br)c1` belongs 13.4%; to `CCOc1cc(/C=C2/N=C(c3ccc(C(C)(C)C)cc3)OC2=O)cc(Cl)c1OS(C)(=O)=O`, 15.4%; to `CCCOn1c(-n2nc(C)cc2C)nc2ccccc2c1=O`, 121% (active).
The figure for `COC(=O)c1cc(OC)c(OC)cc1NC(=O)CSc1ccc(C)cc1` is -0.33%.
Regarding `Cc1cccc(-c2nc3c(c(SCC(=O)N4CCOCC4)n2)CCCC3)c1`, the activation is 16.6%.
To `CC(C)c1cc(C(N)=O)c(NC(=O)c2cccc(COc3ccc(Br)cc3)c2)s1` belongs 2.73%; to `O=C(O)c1ccccc1-c1ccccc1C(=O)Nc1cccc2ccccc12`, 8.14%.
The figure for `Cc1sc(NC(=S)NC(=O)c2cccs2)nc1-c1ccc(CC(C)C)cc1` is 17.4%; for `CN(C)/C(CN1CCCCC1)=C1\N=C(c2ccccc2)OC1=O` it is 13.1%.
For the compound `COC(=O)c1c(NC(=O)CSc2nncs2)sc2c1CCCCC2`, the activation was 144% (active).
The figure for `COC(=O)CSc1nnc(-c2cccnc2)o1` is -7.95%.
To `CCN(CC)S(=O)(=O)c1ccc(N2CCOCC2)c(C(=O)O)c1` belongs 11.9%.
The figure for `O=C(CN1C(=O)NC(Cc2ccccc2)(Cc2ccccc2)C1=O)NCC1CCCCC1` is 0%; for `O=C(c1ccc2c(c1)OCO2)N1CCOCC1` it is -1.72%.
In the case of `COc1cc(NS(=O)(=O)c2ccc(N=Cc3c(C)[nH]n(-c4ccccc4)c3=O)cc2)nc(OC)n1`, the activation is -2.69%.
The figure for `Cc1ccc(NC(=O)C(C)c2cccc(C(=O)c3ccccc3)c2)cc1` (centres undefined) is -0.9%; for `CC(Sc1nnc(Cc2ccc([N+](=O)[O-])cc2)o1)C(N)=O` (centres undefined) it is 0.99%.
The figure for `Cc1cc(-c2ccccc2)n2nc(C)c(-c3ccccc3)c2n1` is -2.27%.
As to `O=C(Nc1ccc(Br)c2cccnc12)c1ccc(Cn2cc([N+](=O)[O-])cn2)o1`, the activation was 25.7%.
For the compound `O=[N+]([O-])c1ccccc1OCCCCN1CCCCC1`, the activation was -1.68%.

For the origin of these results see PubChem BioAssay AID819 (Columbia University Molecular Screening Center, 2007).
